Measured values published in PubChem BioAssay AID853 (Columbia University Molecular Screening Center, 2007).
Hit rate of the full screen: of about 47,000 compounds, about 200 (0.43%) were called active. Another 1% or so got no clear call; they are omitted.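 Rule for the calls: active = inhibition of aggregate fluorescence above about 70%, also judged a hit by eye on the cell image (limit read from the data, passing the limit was not always enough); inconclusive = no rule stated for this call; inactive = not judged a hit on image review.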 Shown is part of a subset that was picked to be rich in actives.

experiment: removal of polyQ htt aggregates in HeLa – imaging, HeLa Exon1htt(103Q)mCFP, confocal imaging, primary screen (AID 853); conditions: aggregate imaging, at 1.5 µM; fraction fluorescence in grains: measured here: aggregate grain fluorescence fraction, stronger effect = lower value; inhibition: stronger effect = higher value, zero = plate's median compound well;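 note: cells exposed to compound for three days before fixation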

Row | SMILES | fraction fluorescence in grains | inhibition
1 | Cc1ccc(-n2c(=O)cc(N3CCN(Cc4ccccc4)CC3)[nH]c2=O)cc1 | 52 | -7.6% (inactive)
2 | Cc1cc(C)nc(SCc2ccccc2C#N)n1 | 35.4 | -3.8% (inactive)
3 | CCN1C(=O)/C(=C2/Sc3ccc(OC)cc3N2C)SC1=Nc1ccc(C)cc1 | 17.9 | -1.7% (inactive)
4 | CCOc1ccc(N=Cc2c(O)n(-c3cccc(C)n3)c(=O)c3ccccc23)cc1 | 45.9 | -5.8% (inactive)
5 | COC(=O)C1C(=O)NCC1c1ccc(OC)cc1 (stereo not given) | 12 | 35.5% (inactive)
6 | CCCC(=O)N1CCc2[nH]c3ccccc3c2C1 | 26.6 | 21.6% (inactive)
7 | Cc1cc2cc3c(cc2nc1SCC(=O)Nc1c(C)cccc1C)CCC3 | 26.1 | 30.7% (inactive)
8 | COc1nc(-c2ccc(Cl)cc2)ccc1-c1noc(-c2cccs2)n1 | 28.7 | 4.7% (inactive)
9 | Cc1cc(C(=O)Nc2ccccc2N2CCOCC2)c2ccccc2n1 | 9.37 | 47.3% (inactive)
10 | NC1=NC(=O)C2(COC(c3ccccc3Cl)OC2)S1 (stereo not given) | 13.6 | 19.2% (inactive)
11 | COC(=O)c1nc2ccccc2s1 | 22.8 | -27.8% (inactive)
12 | CC(=O)NS(=O)(=O)c1ccc(NC(=S)NC(=O)C(C)(C)C)cc1 | 7.39 | 66.5% (inactive)
13 | CCCc1cc(=O)[nH]c(SCC(=O)OCc2ccccc2)n1 | 59.2 | -54.1% (inactive)
14 | CC(C)c1nc(N2CCOCC2)c(C#N)c2c1COC(C)(C)C2 | 31.9 | 13.4% (inactive)
15 | Cn1c(SCC(=O)N2CCOCC2)nnc1-c1ccc(NC(=O)c2ccccc2F)cc1 | 22.6 | -25.1% (inactive)
16 | Cc1ccccc1NC(=O)c1ccccc1NS(=O)(=O)c1cccc2cccnc12 | 11.2 | 46.2% (inactive)
17 | Cc1cc(Oc2ccccc2)nc(N2CCOCC2)n1 | 29.1 | 5.3% (inactive)
18 | Cc1cc(Cl)c(S(=O)(=O)N(C)C)cc1OCC(N)=O | 20.5 | -7.1% (inactive)
19 | CC(=O)Nc1ccc(OCC(O)CN2CCN(c3ccccc3Cl)CC2)cc1 (stereo not given) | 27.5 | -41.1% (inactive)
20 | Cc1ccccc1NC(=O)c1cnn(-c2ccccc2)c1NC(=O)c1ccco1 | 65.2 | -45.9% (inactive)
21 | CCCCCN1CC(O)=C(c2nc(-c3ccc(Cl)cc3)cs2)C1=N | 36.3 | 8.6% (inactive)
22 | CCN(CC)S(=O)(=O)c1ccc2c3c(cccc13)C(=O)S2 | 38.9 | -8.8% (inactive)
23 | COc1ccc(-n2c(SCC(=O)NCc3cccs3)nnc2-c2ccoc2C)cc1 | 22.6 | 33.8% (inactive)
24 | CCCCCCC12CCC(C(=O)O)(CC1)CC2 | 16.8 | 6% (inactive)
25 | COc1ccc(C(=O)Nc2nc(-c3ccc(OC)cc3)c(-c3ccc([N+](=O)[O-])cc3)s2)cc1 | 21.2 | 47.9% (inactive)
26 | O=C(NC1(C(F)(F)F)NC(=O)N(Cc2cccnc2)C1=O)c1ccccc1Cl (stereo not given) | 32.6 | 13.2% (inactive)
27 | O=C(Nc1ncc2c(n1)-c1ccccc1OC2)c1ccc(Cl)cc1 | 34.8 | 7.6% (inactive)
28 | CC(C)c1ccc(NC(=O)CCN2C(=O)c3ccc([N+](=O)[O-])cc3C2=O)cc1 | 13.6 | 55% (inactive)

Row | SMILES | fraction fluorescence in grains | inhibition
29 | Cc1nnc(SCC(=O)N2CCN(c3ccccc3)CC2)n1-c1ccccc1 | 45.5 | -15% (inactive)
30 | Cn1ccs/c1=N\S(=O)(=O)c1ccc(C(C)(C)C)cc1 | 37.7 | 0.2% (inactive)
31 | CCSc1nnc(NC(=O)Cc2ccccc2OC)s1 | 52.6 | -25.1% (inactive)
32 | CNc1nc(SC)nc(N(C#N)CC(=O)OC)n1 | 30.5 | -71% (inactive)
33 | Cn1c(NC(=O)c2ccc3c(c2)OCO3)cc(=O)n(C)c1=O | 24.1 | 28.1% (inactive)
34 | COc1ccc(NS(=O)(=O)c2ccc(NC(=O)C(C)(C(F)(F)F)C(F)(F)F)cc2)nn1 | 26.9 | -29.8% (inactive)
35 | O=C(NCCCCc1ccccc1)C1CC(c2ccc([N+](=O)[O-])cc2)=NO1 (stereo not given) | 23.6 | 39.3% (inactive)
36 | c1ccc(-c2noc(-c3cccs3)n2)nc1 | 20.2 | -19.7% (inactive)
37 | C=CCn1c(C(C)NC(=O)CC)nc2ccccc21 (stereo not given) | 34.1 | -61.6% (inactive)
38 | CCC(=O)c1ccc(OCC(O)CN2CC(C)OC(C)C2)cc1 (stereo not given) | 7.49 | 75% (active)
39 | C=CCn1c(-c2ccc3[nH]c(C)c(C)c3c2)n[nH]c1=S | 89.3 | -112% (inactive)
40 | COc1ccc(Cl)cc1C(=O)NCC#N | 28.6 | 27.9% (inactive)
41 | COc1ccc(C2C(C(C)=O)=C(O)C(=O)N2Cc2cccnc2)cc1 (stereo not given) | 15.5 | 17.5% (inactive)
42 | c1ccc(CSc2nnc(-c3ccco3)n2Cc2ccccc2)cc1 | 21.2 | -3.2% (inactive)
43 | CCOC(=O)C(C)Oc1cccc2c(=O)n(CC(=O)N3CCc4ccccc43)ccc12 (stereo not given) | 44.7 | -33.2% (inactive)
44 | O=C(Oc1cccnc1)c1cc2ccccc2oc1=O | 21 | -5.6% (inactive)
45 | CCn1c(CNC(=O)c2ccccc2)nnc1SCC(=O)N1CCN(c2ccccc2)CC1 | 10.5 | 45.3% (inactive)
46 | CC(=O)c1cccc(NC(=O)c2ccncc2)c1 | 33.8 | 20.4% (inactive)
47 | O=C(CSc1nnc(-c2cccs2)n1-c1ccccc1)NCc1ccco1 | 19.3 | -12.1% (inactive)
48 | CCC(c1nnnn1Cc1ccccc1)N(Cc1cc2cc(OC)ccc2[nH]c1=O)CC1CCCO1 (stereo not given) | 3.01 | 83.8% (active)
49 | CC1(C)CCc2nc(SCc3ccccc3)c(C#N)cc2C1 | 21.6 | -20.9% (inactive)
50 | Cc1nn(Cc2ccc(C(=O)N3N=C(C(F)F)CC3(O)C(F)F)cc2)c(C)c1[N+](=O)[O-] (stereo not given) | 62.5 | -61% (inactive)
51 | CN1C(=O)CC(N2CCN(c3ccccn3)CC2)C1=O (stereo not given) | 29.4 | -42.3% (inactive)
52 | Cc1ccc2[nH]c3c(=O)n(Cc4ccccn4)cnc3c2c1 | 21.3 | 46.1% (inactive)
53 | C[C@H](NC(=O)NCCc1ccccc1)C(=O)O | 5.06 | 70.9% (active)
54 | O=C(Oc1ccc([N+](=O)[O-])cc1)c1ccc2ccccc2n1 | 23.8 | 33% (inactive)
55 | CC(=O)N1CCN(c2cccc(C)c2C)CC1 | 46.1 | -25.4% (inactive)
